Structures can show the parent of a compound that is named as a salt.
Test system: MARIMO
Test: cell viability relative to vehicle control; higher = less cytotoxic
Settings: 10 µM; SRSF2 genotype: SRSF2 wt/wt
Summary of the method: (§1)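 Screening covered the Selleck bioactive, kinase and epigenetic probe libraries, less identity-inconsistent compounds, on CRISPR-edited mutant clones and isogenic wild-type clones of four leukaemia lines. Cells, at 2000 per well in 50 µL medium, received a single 10 µM acoustically dispensed dose. After 48 h the supernatant was removed and CellTiter-Glo luminescence was read. Viability was analysed in Genedata Screener as percent of the on-plate vehicle control.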

Question: For `Nc1ncnc2c1nc(Br)n2[C@@H]1O[C@@H]2COP(=O)(O)O[C@H]2[C@H]1O` [8-Bromo-cAMP], which cell viability is on record?
Answer: 96.1%

Question: How did the cell viability turn out when `Cc1noc(NS(=O)(=O)c2ccc(N)cc2)c1C` [Sulfisoxazole] was run?
Answer: 104%

Question: Which cell viability does the source give for `COC(=O)c1ccccc1O` [Methyl salicylate] here?
Answer: 104%

Question: `CC(C)C(NC(=O)c1ccc2ccccc2n1)C(=O)NC(CC(=O)O)C(=O)COc1c(F)cccc1F` (stereo not given) was tested. Which cell viability did it give?
Answer: 110%

Question: With `O=C(O)c1ccco1` [2-Furoic acid] as the molecule, how does the cell viability read?
Answer: 108%

Question: How did the cell viability turn out when `c1cn2cc(-c3ccc4cn[nH]c4c3)nc(Nc3ccc(N4CCOCC4)cc3)c2n1` [Entospletinib (GS-9973)] was run?
Answer: 89.9%

Question: For `COc1cc(CO)cc(OC)c1O` [4-Hydroxy-3,5-dimethoxybenzyl alcohol], which cell viability is on record?
Answer: 107%

Question: How did the cell viability turn out when `O=c1nc(N2CCOCC2)oc2c(-c3cccc4c3sc3ccccc34)cccc12` was run?
Answer: 102%

Question: How did the cell viability turn out when `N[C@@H](CS)C(=O)O` [L-Cysteine HCl] was run?
Answer: 97.7%

Question: Which cell viability does the source give for `Cc1cc(C)c(CNC(=O)c2cc(-c3ccc(N4CCN(C)CC4)nc3)cc3c2c(C)cn3C(C)C)c(=O)[nH]1` here?
Answer: 94.2%

Question: How did the cell viability turn out when `COc1ccc(C[C@@H]2c3cc(Oc4cc(C[C@@H]5c6cc(OC)c(OC)cc6CCN5C)ccc4O)c(OC)cc3CCN2C)cc1` [Neferine] was run?
Answer: 120%

Question: With `CNC[C@H](O)c1ccc(O)c(O)c1` [Epinephrine bitartrate (Adrenalinium)] as the molecule, how does the cell viability read?
Answer: 108%

Question: Which cell viability does the source give for `C=C(C)[C@@H]1CCC2=CC(=O)C[C@@H](C)[C@]2(C)C1` [Nootkatone] here?
Answer: 95.4%

Question: `C[n+]1c2n(c(=O)c3ccccc31)CCc1c-2[nH]c2ccccc12` [Dehydroevodiamine hydrochloride] was tested. Which cell viability did it give?
Answer: 100%

Question: Which cell viability does the source give for `Cn1cc(C(=O)Nc2ccc3c(c2)OCCO3)c2ccccc2c1=O` here?
Answer: 83.5%

Question: How did the cell viability turn out when `CC(CCC(=O)NCCS(=O)(=O)O)C1CCC2C3C(O)CC4CC(O)CCC4(C)C3CCC12C` (stereo not given) [Taurochenodeoxycholic acid] was run?
Answer: 108%

Question: For `CC(C)c1nc(CN(C)C(=O)N[C@@H](CCN2CCOCC2)C(=O)N[C@H](CC[C@H](Cc2ccccc2)NC(=O)OCc2cncs2)Cc2ccccc2)cs1` [Cobicistat (GS-9350)], which cell viability is on record?
Answer: 104%

Question: How did the cell viability turn out when `CO/N=C(\C(=O)N[C@@H]1C(=O)N2C(C(=O)O)=C(CSc3nnnn3C)CS[C@H]12)c1csc(N)n1` [Cefmenoxime hydrochloride] was run?
Answer: 97.1%

Question: Which cell viability does the source give for `CCCCOc1nc(N)c2c(n1)N(Cc1cccc(CN3CCCC3)c1)CC(=O)N2` here?
Answer: 91.3%

Question: `Cc1cc(/C=C2/SC(=S)NC2=O)c(C)n1-c1cccnc1` [Optovin] was tested. Which cell viability did it give?
Answer: 102%

Question: How did the cell viability turn out when `CN(C(Cc1ccc(OS(=O)(=O)c2cccc3cnccc23)cc1)C(=O)N1CCN(c2ccccc2)CC1)S(=O)(=O)c1cccc2cnccc12` (stereo not given) was run?
Answer: 72.7%

Question: For `CCCCCCCC(=O)CCc1ccc(O)c(OC)c1` [6-Paradol], which cell viability is on record?
Answer: 99.7%

Question: How did the cell viability turn out when `CNC(=C[N+](=O)[O-])NCCSCc1ccc(CN(C)C)o1` [Ranitidine Hydrochloride] was run?
Answer: 106%

Question: How did the cell viability turn out when `CC(C)(C)NC[C@H](O)COc1nsnc1N1CCOCC1` [Timolol Maleate] was run?
Answer: 106%

Question: Which cell viability does the source give for `O=C(O)CCN1C(=O)/C(=C/c2ccc(-c3ccc([N+](=O)[O-])cc3)o2)SC1=S` here?
Answer: 98.5%

Question: Which cell viability does the source give for `C[C@]12CC[C@@H]3c4ccc(O)cc4C[C@@H](CCCCCCCCC[S+]([O-])CCCC(F)(F)C(F)(F)F)[C@H]3[C@@H]1CC[C@@H]2O` (stereo not given in full) [Fulvestrant (Faslodex)] here?
Answer: 87%

Question: How did the cell viability turn out when `OC[C@@H](O)[C@@H](O[C@@H]1O[C@H](CO)[C@H](O)[C@H](O)[C@H]1O)[C@H](O)[C@@H](O)CO` [Lactitol] was run?
Answer: 100%

Question: `CC(C)N(CCCNC(=O)Nc1ccc(C(C)(C)C)cc1)C[C@H]1O[C@@H](n2ccc3c(N)ncnc32)[C@H](O)[C@@H]1O` was tested. Which cell viability did it give?
Answer: 96.9%

Question: Which cell viability does the source give for `c1ccc2[nH]c(-c3cscn3)nc2c1` [Thiabendazole] here?
Answer: 103%

Question: For `CN1[C@@H]2CC[C@H]1C[C@@H](OC(c1ccccc1)c1ccccc1)C2` [Benztropine mesylate], which cell viability is on record?
Answer: 91.2%

Test system: MOLM14
Test: as above
Settings: 10 µM; SRSF2 genotype: SRSF2 P95H/wt
Summary of the method: as §1

Question: `CCCSc1nc(N[C@@H]2C[C@H]2c2ccc(F)c(F)c2)c2nnn([C@@H]3C[C@H](OCCO)[C@@H](O)[C@H]3O)c2n1` [Ticagrelor] was tested. Which cell viability did it give?
Answer: 74.5%

Question: For `O=[N+]([O-])c1cn2c(n1)OC[C@@H](OCc1ccc(OC(F)(F)F)cc1)C2`, which cell viability is on record?
Answer: 97.8%

Question: For `Cn1cncc1[C@@](N)(c1ccc(Cl)cc1)c1ccc2c(c1)c(-c1cccc(Cl)c1)cc(=O)n2C` [Tipifarnib (Zarnestra)], which cell viability is on record?
Answer: 29.9%

Question: Which cell viability does the source give for `CCN1CCN(C(=O)N[C@@H](C(=O)N[C@@H]2C(=O)N3C(C(=O)O)=C(CSc4nnnn4C)CS[C@H]23)c2ccc(O)cc2)C(=O)C1=O` [Cefoperazone (Cefobid)] here?
Answer: 98.1%

Question: Which cell viability does the source give for `C[C@]1(O)C[C@@H](c2nc(-c3ccc4ccc(-c5ccccc5)nc4c3)c3c(N)nccn32)C1` [OSI-906 (Linsitinib)] here?
Answer: 72.2%

Question: Which cell viability does the source give for `O=c1c(O)c(-c2ccc(O)c(O)c2)oc2cc(O)ccc12` [Fisetin (Fustel)] here?
Answer: 86.8%

Question: With `CC1(C)[C@@H](O)CC[C@]2(C)[C@H]3C(=O)C=C4[C@@H]5C[C@@](C)(C(=O)O)CC[C@]5(C)CC[C@@]4(C)[C@]3(C)CC[C@@H]12` [Enoxolone (Glycyrrhetin)] as the molecule, how does the cell viability read?
Answer: 104%

Question: With `OCCN1C[C@H](O)[C@@H](O)[C@H](O)[C@H]1CO` [Miglitol (Glyset)] as the molecule, how does the cell viability read?
Answer: 106%

Question: With `CC(OC(=O)OC1CCCCC1)OC(=O)C1=C(CSc2nnnn2CCN(C)C)CS[C@@H]2[C@H](NC(=O)Cc3csc(N)n3)C(=O)N12` (stereo not given in full) [Cefotiam Hexetil Hydrochloride] as the molecule, how does the cell viability read?
Answer: 89.9%

Question: How did the cell viability turn out when `COc1ccc(-c2nc(-c3cc(C(F)(F)F)cc(C(F)(F)F)c3)n(Cc3ccc(C(N)=O)cc3)c2-c2ccc(OC)cc2)cc1` [Apoptozole] was run?
Answer: 88.5%

Question: `Nc1ncnc2c1nc(Br)n2[C@@H]1O[C@@H]2COP(=O)(O)O[C@H]2[C@H]1O` [8-Bromo-cAMP] was tested. Which cell viability did it give?
Answer: 65.9%

Question: For `Cc1noc(NS(=O)(=O)c2ccc(N)cc2)c1C` [Sulfisoxazole], which cell viability is on record?
Answer: 97.6%

Question: With `COC(=O)c1ccccc1O` [Methyl salicylate] as the molecule, how does the cell viability read?
Answer: 96.3%

Question: With `CC(C)C(NC(=O)c1ccc2ccccc2n1)C(=O)NC(CC(=O)O)C(=O)COc1c(F)cccc1F` (stereo not given) as the molecule, how does the cell viability read?
Answer: 104%

Question: `O=C(O)c1ccco1` [2-Furoic acid] was tested. Which cell viability did it give?
Answer: 98.5%

Question: Which cell viability does the source give for `c1cn2cc(-c3ccc4cn[nH]c4c3)nc(Nc3ccc(N4CCOCC4)cc3)c2n1` [Entospletinib (GS-9973)] here?
Answer: 79%

Question: How did the cell viability turn out when `COc1cc(CO)cc(OC)c1O` [4-Hydroxy-3,5-dimethoxybenzyl alcohol] was run?
Answer: 99.7%

Question: How did the cell viability turn out when `O=c1nc(N2CCOCC2)oc2c(-c3cccc4c3sc3ccccc34)cccc12` was run?
Answer: 82.6%

Question: Which cell viability does the source give for `N[C@@H](CS)C(=O)O` [L-Cysteine HCl] here?
Answer: 89.1%

Question: For `Cc1cc(C)c(CNC(=O)c2cc(-c3ccc(N4CCN(C)CC4)nc3)cc3c2c(C)cn3C(C)C)c(=O)[nH]1`, which cell viability is on record?
Answer: 80.4%

Question: `COc1ccc(C[C@@H]2c3cc(Oc4cc(C[C@@H]5c6cc(OC)c(OC)cc6CCN5C)ccc4O)c(OC)cc3CCN2C)cc1` [Neferine] was tested. Which cell viability did it give?
Answer: 106%

Question: How did the cell viability turn out when `CNC[C@H](O)c1ccc(O)c(O)c1` [Epinephrine bitartrate (Adrenalinium)] was run?
Answer: 84.5%

Question: With `C=C(C)[C@@H]1CCC2=CC(=O)C[C@@H](C)[C@]2(C)C1` [Nootkatone] as the molecule, how does the cell viability read?
Answer: 105%

Question: With `C[n+]1c2n(c(=O)c3ccccc31)CCc1c-2[nH]c2ccccc12` [Dehydroevodiamine hydrochloride] as the molecule, how does the cell viability read?
Answer: 92.8%

Question: With `Cn1cc(C(=O)Nc2ccc3c(c2)OCCO3)c2ccccc2c1=O` as the molecule, how does the cell viability read?
Answer: 84.3%

Question: For `CC(CCC(=O)NCCS(=O)(=O)O)C1CCC2C3C(O)CC4CC(O)CCC4(C)C3CCC12C` (stereo not given) [Taurochenodeoxycholic acid], which cell viability is on record?
Answer: 104%

Question: With `CC(C)c1nc(CN(C)C(=O)N[C@@H](CCN2CCOCC2)C(=O)N[C@H](CC[C@H](Cc2ccccc2)NC(=O)OCc2cncs2)Cc2ccccc2)cs1` [Cobicistat (GS-9350)] as the molecule, how does the cell viability read?
Answer: 94.3%

Question: `CO/N=C(\C(=O)N[C@@H]1C(=O)N2C(C(=O)O)=C(CSc3nnnn3C)CS[C@H]12)c1csc(N)n1` [Cefmenoxime hydrochloride] was tested. Which cell viability did it give?
Answer: 99.7%

Question: With `CCCCOc1nc(N)c2c(n1)N(Cc1cccc(CN3CCCC3)c1)CC(=O)N2` as the molecule, how does the cell viability read?
Answer: 97.2%

Question: Which cell viability does the source give for `Cc1cc(/C=C2/SC(=S)NC2=O)c(C)n1-c1cccnc1` [Optovin] here?
Answer: 89.3%

Question: How did the cell viability turn out when `CN(C(Cc1ccc(OS(=O)(=O)c2cccc3cnccc23)cc1)C(=O)N1CCN(c2ccccc2)CC1)S(=O)(=O)c1cccc2cnccc12` (stereo not given) was run?
Answer: 79.8%

Question: With `CCCCCCCC(=O)CCc1ccc(O)c(OC)c1` [6-Paradol] as the molecule, how does the cell viability read?
Answer: 94.3%

Question: For `CNC(=C[N+](=O)[O-])NCCSCc1ccc(CN(C)C)o1` [Ranitidine Hydrochloride], which cell viability is on record?
Answer: 103%

Question: Which cell viability does the source give for `CC(C)(C)NC[C@H](O)COc1nsnc1N1CCOCC1` [Timolol Maleate] here?
Answer: 99.3%

Question: Which cell viability does the source give for `O=C(O)CCN1C(=O)/C(=C/c2ccc(-c3ccc([N+](=O)[O-])cc3)o2)SC1=S` here?
Answer: 93.3%

Question: `C[C@]12CC[C@@H]3c4ccc(O)cc4C[C@@H](CCCCCCCCC[S+]([O-])CCCC(F)(F)C(F)(F)F)[C@H]3[C@@H]1CC[C@@H]2O` (stereo not given in full) [Fulvestrant (Faslodex)] was tested. Which cell viability did it give?
Answer: 93.1%

Question: For `OC[C@@H](O)[C@@H](O[C@@H]1O[C@H](CO)[C@H](O)[C@H](O)[C@H]1O)[C@H](O)[C@@H](O)CO` [Lactitol], which cell viability is on record?
Answer: 99.8%

Question: For `CC(C)N(CCCNC(=O)Nc1ccc(C(C)(C)C)cc1)C[C@H]1O[C@@H](n2ccc3c(N)ncnc32)[C@H](O)[C@@H]1O`, which cell viability is on record?
Answer: 95.5%

Question: For `c1ccc2[nH]c(-c3cscn3)nc2c1` [Thiabendazole], which cell viability is on record?
Answer: 97.8%

Question: For `CN1[C@@H]2CC[C@H]1C[C@@H](OC(c1ccccc1)c1ccccc1)C2` [Benztropine mesylate], which cell viability is on record?
Answer: 83.7%

Source: the supplement of paper PMC10981050
